Granule exo inh = blocks lytic granule exocytosis; TALL-104 LAMP-1 surface exposure, flow cytometry; cells stimulated with thapsigargin and PMA; AID 651702; inhibition, % at 10 µM; hit rate 0.66% among 360,000;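 active means inhibition above about 55%, limit read from the data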
ABCB6 inh MLPCN = blocks the human ABCB6 transporter | hit rate 0.19% among 360,000 | Q9NP58 | K562-ABCB6 porphyrin accumulation, flow cytometry, 1 h; active compounds read low | AID 602162 | fluorescence ratio to DMSO, % at 10 µM;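 active means fluorescence ratio to DMSO below 75%, the collection mean minus 3 SD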;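 further: signal is porphyrin accumulated inside mitochondria; lower ratio means ABCB6 inhibition with less porphyrin fluorescence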
VLA-4 inh = inhibition in a human VLA-4 binding assay | inhibition, % (about 7 µM as worked out from the volumes in the protocol) | VLA-4 expressing cells, ligand binding flow cytometry | AID 2557 | P13612 | hit rate 0.2% among 330,000; in the data active means inhibition above about 50%
Rev-erbA mod = Rev-erb alpha (human) modulation; AID 1259318; activity, % at 10 µM; Rev-erbα–FITC-DNA binding, fluorescence polarization, 90 min; hit rate 0.79% among 370,000;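 active means activity above about 14%, limit read from the data; passing the limit was not always enough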
Target sequence (P20393 whole entry, looked up): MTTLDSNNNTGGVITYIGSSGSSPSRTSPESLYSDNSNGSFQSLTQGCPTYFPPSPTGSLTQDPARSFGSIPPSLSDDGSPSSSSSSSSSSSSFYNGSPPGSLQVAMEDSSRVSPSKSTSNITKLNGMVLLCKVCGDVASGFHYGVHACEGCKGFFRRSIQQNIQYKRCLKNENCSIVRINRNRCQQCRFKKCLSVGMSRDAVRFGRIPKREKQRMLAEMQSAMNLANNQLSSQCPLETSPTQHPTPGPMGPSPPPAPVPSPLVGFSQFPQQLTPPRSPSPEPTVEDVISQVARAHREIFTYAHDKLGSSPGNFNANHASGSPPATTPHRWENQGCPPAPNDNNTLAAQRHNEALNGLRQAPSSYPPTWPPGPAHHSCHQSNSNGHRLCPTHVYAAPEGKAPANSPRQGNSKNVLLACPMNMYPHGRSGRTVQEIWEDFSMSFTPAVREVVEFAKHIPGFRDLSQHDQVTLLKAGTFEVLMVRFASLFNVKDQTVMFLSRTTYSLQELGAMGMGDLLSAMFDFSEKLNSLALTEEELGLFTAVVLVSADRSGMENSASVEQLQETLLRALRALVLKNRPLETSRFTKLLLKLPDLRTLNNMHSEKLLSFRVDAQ
PG9 binder = PG9 antibody binding by small molecule; TR-FRET gp120-PG9 antibody binding; inhibition, % at 6.7 µM; hit rate 0.43% among 360,000; AID 624416; in the data active means inhibition above about 8.5%
NR1D1 mod conf = Rev-erb alpha (human) modulation, hit confirmation; activation, % at 25 µM; Rev-erb alpha FITC-DNA binding, fluorescence polarization, 90 min; shares compounds with Rev-erbA mod; AID 1259319; hit rate 61% among 3,000;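 active means activation at or above a set limit, or at least 3 SD above the negative control mean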
RORg DNA counter = RORgamma DNA-binding activity, dose-response counter-screen | shares compounds with Rev-erbA mod | purified RORgamma protein-FITC-DNA binding, fluorescence polarization | IC50, µM | hit rate 8% among 910 | AID 1259320;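 active means Compounds whose fitted half-maximal concentration for disrupting protein-DNA binding is below 10 micromolar; the record names Rev-erb in its text, so the target is in doubt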
Hits are given with their value; . = inactive; / = not tested or not shown. An excerpt weighted towards active compounds, which were near 2% of everything screened.

SMILES	Granule exo inh	ABCB6 inh MLPCN	VLA-4 inh	Rev-erbA mod	PG9 binder	NR1D1 mod conf	others
CCc1nc(SCC(=O)Nc2cc(C)ccc2OC)c2c(C)c(C)sc2n1	.	.	.	18	.	.
Cc1cc(C(=O)NN)c2cc(Br)ccc2n1	.	.	.	.	.	/
CCNC(=O)N1CCN(c2ccc(N3CCN(Cc4ccccc4)[C@H](C)C3)c(C)c2)[C@@H](C)C1	/	/	/	.	.	/
CC(C)(C)[C@@H]1COC(=O)[C@H](Cc2ccc(F)cc2)CC/C=C\C[C@@H](CC(=O)N(CCO)Cc2ccccc2)C(=O)N1	.	.	.	.	.	/
CCN(CC)c1ccc(C=C2SC(=S)NC2=O)cc1	.	.	/	39	.	30	RORg DNA counter=.
N#Cc1nc(-c2ccccc2Cl)oc1N1CCN(C(=O)c2ccco2)CC1	.	.	.	25.1	.	.
C=CCn1c(SCC(=O)NCc2ccco2)nc2sc3c(c2c1=O)CCCC3	.	.	.	.	.	/
Cc1[nH]c(=O)nc(SCc2cccc(Cl)c2)c1C#N	.	.	.	.	.	/
C=CCOc1ccc(C2C(C(=O)c3cccs3)=C(O)C(=O)N2c2nnc(C)s2)cc1 (configuration not stated)	.	.	.	34	.	54	RORg DNA counter=.
O=C(NCCc1ccccc1)OCc1cn(Cc2ccc(F)cc2)nn1	/	/	/	.	/	/
COc1ccc(S(=O)(=O)N2CCCC(C(=O)NCc3cccnc3)C2)cc1C (configuration not stated)	.	.	/	.	.	/
CCOc1ccccc1C(=O)Nc1ccc(NC(=O)c2ccccc2)cc1	.	.	.	.	.	/
CCOC(=O)CNC(=O)CSc1nc2c(C)cccc2cc1CC	.	.	.	.	.	/
CCOC(=O)c1sc(NC(=S)NC(=O)c2ccccc2)nc1C	.	.	.	20.4	.	.
CCOc1ccc(NC(=O)c2sc(NC(C)=O)c(C(=O)OC)c2C)cc1	.	.	.	31	.	.
O=C(c1cccc(F)c1F)N(Cc1ccccn1)CC1CCCO1 (configuration not stated)	/	/	/	.	/	/
Cc1ccc(C(=O)CSc2ncnc3sc4c(c23)CCC(C)C4)cc1 (configuration not stated)	.	.	/	68.4	.	24.1
COc1cccc(CNC(=O)COC(=O)c2cc(Br)c(Br)s2)c1	.	.	.	21	.	18
Oc1ccc2ccccc2c1N=Nc1ccccc1F	.	.	.	18.9	.	.
C(=C\c1ccccc1)/CSc1nnc(COc2ccccc2)n1Cc1ccco1	/	/	/	.	/	/
COC(=O)c1cc2c(c3c4cc(F)ccc4n(S(=O)(=O)c4ccccc4)c13)C(=O)N(Cc1ccc(N(C)C)cc1)C2	/	/	/	.	.	/
O=C(C1CCCN(S(=O)(=O)c2ccccc2F)C1)N1CCN(Cc2ccccc2)CC1 (configuration not stated)	/	/	/	.	/	/
CC(=O)N1CCN(c2cc(-c3ccco3)nc3cc(-c4ccccc4)nn23)CC1	/	/	/	.	/	/
Cc1ccc(Cn2c(SCC(=O)Nc3cc(C)on3)nc3ccccc3c2=O)cc1	.	.	.	45.3	16.8	18.5
Cc1cc2nc(-c3cccc(Cl)c3)c(CC(C)(C)C)n2c(C)c1Br	.	.	/	15.0	.	.
SMILES	Granule exo inh	ABCB6 inh MLPCN	VLA-4 inh	Rev-erbA mod	PG9 binder	NR1D1 mod conf	others
CCOC(=O)c1cc(-c2ccccc2)sc1NC(=S)Nc1cccc(C)n1	.	.	.	26	.	.
CC1CCCN(c2ccc([N+](=O)[O-])s2)C1 (configuration not stated)	.	.	/	30.8	.	.
COc1cccc(-c2cc(CNC(=O)[C@H]3O[C@@H](n4cnc(C(N)=O)n4)[C@H](O)[C@@H]3O)no2)c1	/	/	/	.	.	/
COc1ccc(NC(=O)C2(C)Cc3c(-c4ccc(NC(C)=O)cc4)ccnc3O2)cn1 (configuration not stated)	.	.	/	.	.	/
COC(=O)c1cc2c(c3c4cc(F)ccc4n(S(=O)(=O)c4ccccc4)c13)C(=O)N(Cc1ccc(C(F)(F)F)cc1)C2	/	/	/	.	.	/
N#C/C(=C\c1ccc(N2CCOCC2)o1)C(=O)Nc1ccc(O)cc1	.	.	.	43.7	.	27.2
CC(=O)NC(=S)Nc1ccc2oc(-c3cc(F)c(F)cc3Cl)nc2c1	.	.	.	50.4	.	31.8	RORg DNA counter=.
CCOC(=O)c1sc(NC(=S)NC(=O)c2cccc(OC)c2)nc1C	.	.	.	93.7	.	37.7	RORg DNA counter=.
CCN(CC)c1ccc2cc(C(N)=O)c(=N)oc2c1	.	.	.	55	.	24
CCCCN(C)S(=O)(=O)c1ccc(C(=O)N=c2sc3cc(NC(C)=O)ccc3n2C)cc1	.	.	.	42	.	.
COc1cc2c3nnc(-c4ccc(F)cc4)c-3cn(Cc3ccccc3F)c2cc1OC	.	.	/	21	.	39	RORg DNA counter=.
CC(=O)N[C@@H]1C[C@@H]2O[C@@H](CO)CC[C@@H]2O[C@@H]1CCc1ccc(C#CC2(O)CCCC2)cc1	/	/	/	.	/	/
CCc1ccc(-c2cc(C(F)(F)F)n3nc(C(=O)Nc4c(C)nn(Cc5ccccc5Cl)c4C)cc3n2)s1	.	.	.	72	.	38	RORg DNA counter=.
Brc1ccc(-c2nn3c(-c4ccccc4)nnc3s2)cc1	/	/	/	33.7	/	71.1	RORg DNA counter=2.91
N#Cc1ccc(Oc2ccc(-c3cnc4ccccc4n3)cc2)cc1C#N	.	.	.	51	.	30
Cc1nonc1NC(=O)CSc1nc(C23CC4CC(CC(C4)C2)C3)nc2ccccc12	.	.	.	30	.	22
Cc1ccc(NC(=O)c2ccc3c(c2)OCO3)cc1Cl	.	.	.	.	.	/
CCn1ccc(C(=O)Nc2sc3c(c2C(=O)OC)CCC3)n1	.	.	.	.	.	/
O=C(Cn1c2ccc(F)cc2c2nc3n(c(=O)c21)CCS3)NC1CCCC1	.	.	.	.	.	/
CC(C)c1ccc(NC(=O)O[C@@H]2CC[C@@]34CCCN3C(=O)CCC[C@H]4C2)cc1	/	/	/	.	/	/
CCOc1c(N2CCOCC2)cnn(C)c1=O	/	/	/	.	/	/
CC(=O)Nc1sc(C)c(C)c1C(=O)OCC(=O)N(Cc1ccccc1)C(C)C	.	.	.	42	.	32	RORg DNA counter=.
C=CCc1cccc(C2Nc3ccccc3C(=O)N2O)c1O (configuration not stated)	.	/	.	60	.	32	RORg DNA counter=.
COc1ccc(C(=O)/C(C#N)=N/Nc2ccccc2[N+](=O)[O-])cc1	.	.	.	.	.	/
NS(=O)(=O)c1ccc(CCNC(=O)c2ccc3c(c2)N(Cc2ccccc2)CCS3)cc1	.	.	.	39.3	.	.
COc1ccc(Cl)cc1NC(=O)CN(C)C1CCCCC1	.	.	.	.	.	/
CCCCc1ccc(NC(=O)COC(=O)c2ccc3ncsc3c2)cc1	.	.	/	17.1	.	.
CCc1cc2cccc(C)c2nc1SCC(=O)NC1CCCC1	.	.	.	20.6	.	.
COc1cccc(-c2nnc(NC(=O)c3ccco3)s2)c1	.	.	.	.	.	/

Assay outcomes deposited in PubChem by several laboratories.
